Laboratory results from PubChem BioAssay AID720492 (Broad Institute, 2013).
The source made the active and inactive calls.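 Rule for the calls: active = unnormalized dose curve rising to cross level 40 at or below the top tested dose; inconclusive = flat fit at moderately raised activity, or poor fit; inactive = the rest.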

Assay: miR-27b level by RT-PCR, dose response, miR-122 / miR-27b project, Huh7 cells, cherry-pick, activator set (AID 720492)

## Cc1cccc(NC(=O)Nc2ccc3c(c2)C(=O)N(C)[C@@H]2CC[C@@H](CC(=O)NCc4ccccc4Cl)O[C@H]2CO3)c1
  outcome: inactive

## CN1C(=O)c2cc(NC(=O)c3cccc(F)c3)ccc2OC[C@H]2O[C@H](CC(=O)O)CC[C@H]21
  outcome: inactive

## COCC(=O)N(C)C[C@@H]1Oc2ncc(-c3ccc(C#N)cc3)cc2C(=O)N([C@@H](C)CO)C[C@@H]1C
  outcome: inactive

## CCCC#Cc1ccc2c(c1)O[C@H](CN(C)C(=O)c1ccncc1)[C@H](C)CN([C@@H](C)CO)S2(=O)=O
  outcome: inactive

## C/C=C/c1cnc2c(c1)C(=O)N([C@@H](C)CO)C[C@H](C)[C@H](CN(C)S(=O)(=O)c1ccc(OC)cc1)O2
  outcome: inactive

## COc1cccc(C(=O)Nc2ccc3c(c2)C(=O)N(C)C[C@@H](OC)[C@@H](C)CN[C@@H](C)CO3)c1
  outcome: inactive

## CN1C(=O)c2cc(NC(=O)c3cccc(F)c3)ccc2OC[C@@H]2O[C@H](CC(=O)O)CC[C@H]21
  outcome: inactive

## CN1C(=O)c2cc(NC(=O)c3cccc(F)c3)ccc2OC[C@H]2O[C@@H](CC(=O)O)CC[C@@H]21
  outcome: inactive

## COCC(=O)N(C)C[C@H]1Oc2cc(C#Cc3cccnc3)ccc2S(=O)(=O)N([C@@H](C)CO)C[C@H]1C
  outcome: inactive

## C[C@H]1CN([C@@H](C)CO)C(=O)c2cc(-c3ccc(C#N)cc3)cnc2O[C@H]1CN(C)Cc1cncnc1
  outcome: inactive

## CN1C(=O)c2cc(NC(=O)c3cccc(F)c3)ccc2OC[C@@H]2O[C@H](CC(=O)O)CC[C@@H]21
  outcome: inactive

## COCC(=O)N(C)C[C@H]1Oc2cc(-c3ccc(C#N)cc3)ccc2S(=O)(=O)N([C@@H](C)CO)C[C@H]1C
  outcome: inactive

## C[C@H]1CN([C@@H](C)CO)C(=O)c2cc(-c3ccc(C#N)cc3)cnc2O[C@H]1CN(C)C(=O)c1ccccc1
  outcome: inactive

## C[C@H]1CN([C@@H](C)CO)C(=O)c2cc(C#Cc3ccccc3F)cnc2O[C@@H]1CN(C)C(=O)C1CCCCC1
  outcome: inactive

## C[C@@H]1CN([C@@H](C)CO)S(=O)(=O)c2ccc(C#Cc3ccncc3)cc2O[C@@H]1CN(C)C(=O)C1CCOCC1
  outcome: inactive

## C[C@H]1CN([C@@H](C)CO)C(=O)c2cc(C#Cc3ccccc3F)cnc2O[C@H]1CN(C)C(=O)C1CCCCC1
  outcome: inactive

## C[C@H]1CN([C@@H](C)CO)S(=O)(=O)c2ccc(C#Cc3ccncc3)cc2O[C@H]1CN(C)C(=O)C1CCOCC1
  outcome: inactive

## C[C@H](CO)N1C[C@H](C)[C@H](CN(C)C(=O)C2CCOCC2)Oc2cc(C#Cc3ccncc3)ccc2S1(=O)=O
  outcome: inactive

## CN1C(=O)c2cc(NC(=O)c3cccc(F)c3)ccc2OC[C@H]2O[C@@H](CC(=O)O)CC[C@H]21
  outcome: inactive

## Cc1cccc(NC(=O)Nc2ccc3c(c2)C(=O)N(C)[C@@H]2CC[C@H](CC(=O)NCc4ccccc4Cl)O[C@H]2CO3)c1
  outcome: inactive

## COCC(=O)N(C)C[C@H]1Oc2cc(C#Cc3cccnc3)ccc2S(=O)(=O)N([C@H](C)CO)C[C@H]1C
  outcome: inactive
